Laboratory results as given in PubChem BioAssay (NCATS).
Results filed as inconclusive are left out. The source made the active and inactive calls. The call rests on the fitted dose curve.

How the values were obtained:
[1] = Primary qHTS for inhibitors of SARS-S pseudo-typed particle cell entry (AID 1479145); further: nearly all actives have a fitted effect of over 45% in size
[2] = Primary qHTS for Huh7 cytotoxicity: counterscreen for inhibitors of MERS-S pseudotyped particle cell entry (AID 1479147)
[3] = Primary qHTS for inhibitors of MERS-S pseudo-typed particle cell entry (AID 1479149); further: nearly all actives have a fitted effect of over 60% in size
[4] = Primary qHTS for Vero E6 cytotoxicity: counterscreen for inhibitors of SARS-S pseudo-typed particle cell entry (AID 1479150)

Measured: Potency

Nc1c(I)cc(I)c(C(=O)N(CCC(=O)O)c2ccccc2)c1I
inactive: [1] | [2] | [3] | [4]

O=C(O)/C=C\C(=O)O
inactive: [1] | [2] | [3] | [4]

CC[N+](CC)(CC)CCOc1cccc(OCC[N+](CC)(CC)CC)c1OCC[N+](CC)(CC)CC
inactive: [1] | [2] | [3] | [4]

OC[C@H]1O[C@@H](Oc2ccc(O)cc2)[C@H](O)[C@@H](O)[C@@H]1O
inactive: [1] | [2] | [3] | [4]

O=C(O)c1cc(=O)c2c(OCC(O)COc3cccc4oc(C(=O)O)cc(=O)c34)cccc2o1
inactive: [1] | [2] | [3] | [4]

CC1CCc2c(N3CCC(O)CC3)c(F)cc3c(=O)c(C(=O)O)cn1c23 (stereo not given)
inactive: [1] | [2] | [3] | [4]

COC(=O)c1cc(Cl)ccc1NS(=O)(=O)C(F)(F)F
inactive: [1] | [2] | [3] | [4]

O=P(O)(O)C(O)(Cn1ccnc1)P(=O)(O)O
inactive: [1] | [2] | [3] | [4]

O=C(N[C@H](CO)[C@H](O)c1ccc([N+](=O)[O-])cc1)C(Cl)Cl
inactive: [1] | [2] | [3] | [4]

COC(=O)C(c1ccccc1)C1CCCCN1 (stereo not given)
inactive: [1] | [2] | [3] | [4]

N#Cc1ccc(C(c2ccc(C#N)cc2)n2cncn2)cc1
inactive: [1] | [2] | [3] | [4]

Nc1ccc(S(=O)(=O)NC(=O)c2ccccc2)cc1
inactive: [1] | [2] | [3] | [4]

COc1cc(C(=O)NC2CCCNC2)cc(OC)c1OC (stereo not given)
inactive: [1] | [2] | [3] | [4]

COc1cc(NS(=O)(=O)c2ccc(N)cc2)nc(C)n1
inactive: [1] | [2] | [3] | [4]

CCc1cc(C(N)=S)ccn1
inactive: [1] | [2] | [3] | [4]
